Experiment [1] can be described thus: NCI Yeast Anticancer Drug Screen. Data for the rad50 strain (AID 155).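 Further: 0% = growth of vehicle-only cultures of the same strain.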 The settings on record: S. cerevisiae rad50 strain growth inhibition, stronger effect = higher value. The procedure, abridged:
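A DNA repair-deficient yeast mutant serves as the test organism; compound-induced growth inhibition is calculated against vehicle-treated cells.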

Experiment [2] can be described thus: NCI Yeast Anticancer Drug Screen. Data for the mec2-1 strain (AID 157). The conditions noted are these: S. cerevisiae mec2-1 strain, stronger effect = higher value. A digest of the protocol: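 Growth inhibition is read against vehicle-treated controls after compound exposure of the mec2-1 yeast strain, which is defective in DNA damage repair or cell cycle control.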
Experiment [3] in a line: NCI Yeast Anticancer Drug Screen. Data for the sgs1 mgt1 strain (AID 161).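 Further: 0% = growth of cultures given vehicle only.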 The settings on record: S. cerevisiae sgs1 mgt1 strain, stronger effect = higher value. A digest of the protocol: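 This yeast growth screen uses a strain with defined DNA-repair lesions; compound-treated growth is compared with vehicle-treated growth.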
Experiment [4] is described as follows: NCI Yeast Anticancer Drug Screen. Data for the cln2 rad14 strain (AID 165).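 Further: 0% = growth equal to vehicle treated cultures.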 The settings on record: S. cerevisiae cln2 rad14 strain, stronger effect = higher value. A digest of the protocol: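 Growth inhibition, relative to vehicle-treated controls, is the read-out. The test organism is a yeast strain with defined genetic alterations, cln2 rad14.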
A short description of experiment [5]: NCI Yeast Anticancer Drug Screen. Data for the bub3 strain (AID 167). The settings on record: S. cerevisiae bub3 mutant strain, stronger effect = higher value. The procedure, abridged: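 Inhibition values come from growth of compound-treated mutant yeast normalised to vehicle-treated controls.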
Experiment [6] in a line: NCI Yeast Anticancer Drug Screen. Data for the mlh1 rad18 strain (AID 175). The conditions noted are these: S. cerevisiae mlh1 rad18 strain growth inhibition, stronger effect = higher value. The procedure, abridged: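 Cells of a genetically altered yeast strain, deficient in DNA damage repair, were treated with compound. Their growth was then compared with that of vehicle-treated cultures to give inhibition.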

Setting [7] is: at 5.0 µM (retest, dose inferred, filed as 0.5).
The mark [8] stands for this setting: at 50.0 µM (retest, dose inferred, filed as 5.0).

Structures are written as SMILES. About 79,000 compounds went through this panel and 15% of them were active in at least one assay; those are over-represented in the sample as a whole. Unmarked numbers belong to inactive results. Calls of active or inactive are those of the source. No stated cut-off is given here; in the data, active means growth inhibition above about 70%; inactive means the rest.

For the compound `CC(=O)N(/C=C\c1sc2ccccc2[n+]1C)c1ccccc1`, the growth inhibition in experiment [1] (setting [7]) was 38%; in experiment [1] (setting [8]), 96% (active); in experiment [1] (at 50.0 µM) it was 90.5% (active); in experiment [2] (setting [7]), 27%; in experiment [2] (setting [8]), 98% (active); in experiment [2] (at 50.0 µM) it was 87.5% (active). For the same compound, the growth inhibition is 61% in experiment [3] (setting [7]); 89% (active) in experiment [3] (setting [8]); 84% (active) in experiment [3] (at 50.0 µM); 33% in experiment [4] (setting [7]); 65% in experiment [4] (setting [8]); 89.8% (active) in experiment [4] (at 50.0 µM). In addition, the growth inhibition in experiment [5] (setting [7]) is 27%; in experiment [5] (setting [8]), 98% (active); in experiment [5] (at 50.0 µM), 91.3% (active); in experiment [6] (setting [7]) it was 54%; in experiment [6] (setting [8]) it was 97% (active); in experiment [6] (at 50.0 µM), 90.6% (active).
Consider `C/C(=N\NC(=S)NNC(=S)N1CCCc2ccccc21)c1ccccn1`, for which the growth inhibition in experiment [1] (setting [7]) is 3%; in experiment [1] (setting [8]) it was 96% (active); in experiment [1] (at 50.0 µM) it was 95.9% (active); in experiment [2] (setting [7]), -16%; in experiment [2] (setting [8]), 96% (active); in experiment [2] (at 50.0 µM), 95.7% (active). Also, the growth inhibition in experiment [3] (setting [7]) was 30%; in experiment [3] (setting [8]) it was 97% (active); in experiment [3] (at 50.0 µM) it was 96.7% (active); in experiment [4] (setting [7]), -23%; in experiment [4] (setting [8]) it was 96% (active); in experiment [4] (at 50.0 µM) it was 95.8% (active). Besides, the growth inhibition was -6% in experiment [5] (setting [7]); 97% (active) in experiment [5] (setting [8]); 90.7% (active) in experiment [5] (at 50.0 µM); 5% in experiment [6] (setting [7]); 95% (active) in experiment [6] (setting [8]); 95.6% (active) in experiment [6] (at 50.0 µM).
As to `CCCCOC(=O)c1nc(N(CC2CCCCC2)C(=O)NC)sc1NC(=O)NC`, the growth inhibition in experiment [1] (setting [7]) was -3%; in experiment [1] (setting [8]) it was 92% (active); in experiment [1] (at 50.0 µM), 10.5%; in experiment [2] (setting [7]) it was -3%; in experiment [2] (setting [8]), 95% (active); in experiment [2] (at 50.0 µM) it was 0.85%. Moreover, the growth inhibition was -18% in experiment [3] (setting [7]); 97% (active) in experiment [3] (setting [8]); 8.7% in experiment [3] (at 50.0 µM); -3% in experiment [4] (setting [7]); 95% (active) in experiment [4] (setting [8]); 1.6% in experiment [4] (at 50.0 µM). Further, the growth inhibition in experiment [5] (setting [7]) is 0%; in experiment [5] (setting [8]), 95% (active); in experiment [5] (at 50.0 µM), -1.65%; in experiment [6] (setting [7]), 5%; in experiment [6] (setting [8]) it was 96% (active); in experiment [6] (at 50.0 µM) it was 29.2%.
Turning to `CC(C(=O)c1ccc(Cl)cc1)C1OC(=O)C(Cl)=C1Cl` (stereo not given), the growth inhibition in experiment [1] (setting [7]) was 43%; in experiment [1] (setting [8]), 54%; in experiment [1] (at 50.0 µM), 90.8% (active); in experiment [2] (setting [7]) it was 37%; in experiment [2] (setting [8]), 51%; in experiment [2] (at 50.0 µM), 93.4% (active). Further, the growth inhibition in experiment [3] (setting [7]) is 43%; in experiment [3] (setting [8]) it was 70% (active); in experiment [3] (at 50.0 µM), 92.9% (active); in experiment [4] (setting [7]), 32%; in experiment [4] (setting [8]) it was 43%; in experiment [4] (at 50.0 µM), 87.7% (active). Besides, the growth inhibition is 40% in experiment [5] (setting [7]); 72% (active) in experiment [5] (setting [8]); 91.5% (active) in experiment [5] (at 50.0 µM); 56% in experiment [6] (setting [7]); 71% (active) in experiment [6] (setting [8]); 91.7% (active) in experiment [6] (at 50.0 µM).
Regarding `O=C1CN=C(c2ccccc2)N(c2ccccc2)N1`, the growth inhibition in experiment [1] (setting [7]) is -1%; in experiment [1] (setting [8]), 96% (active); in experiment [1] (at 50.0 µM) it was 94% (active); in experiment [2] (setting [7]) it was -6%; in experiment [2] (setting [8]), 97% (active); in experiment [2] (at 50.0 µM), 96.5% (active). In addition, the growth inhibition was -15% in experiment [3] (setting [7]); 96% (active) in experiment [3] (setting [8]); 94.5% (active) in experiment [3] (at 50.0 µM); 2% in experiment [4] (setting [7]); 93% (active) in experiment [4] (setting [8]); 85% (active) in experiment [4] (at 50.0 µM). Also, the growth inhibition is 8% in experiment [5] (setting [7]); 97% (active) in experiment [5] (setting [8]); 94.7% (active) in experiment [5] (at 50.0 µM); -1% in experiment [6] (setting [7]); 94% (active) in experiment [6] (setting [8]); 94.4% (active) in experiment [6] (at 50.0 µM).
Take `CC12CCC(O)CC1=CCC1C2CCC2(C)c3nc(C#N)c(=N)n(O)c3CC12` (stereo not given): the growth inhibition was 12% in experiment [1] (setting [7]); 96% (active) in experiment [1] (setting [8]); 98.5% (active) in experiment [1] (at 50.0 µM); 0% in experiment [2] (setting [7]); 71% (active) in experiment [2] (setting [8]); 98.7% (active) in experiment [2] (at 50.0 µM). Moreover, the growth inhibition was 6% in experiment [3] (setting [7]); 93% (active) in experiment [3] (setting [8]); 99.2% (active) in experiment [3] (at 50.0 µM); 4% in experiment [4] (setting [7]); 89% (active) in experiment [4] (setting [8]); 98.5% (active) in experiment [4] (at 50.0 µM). The growth inhibition in experiment [5] (setting [7]) was 1%; in experiment [5] (setting [8]), 81% (active); in experiment [5] (at 50.0 µM) it was 98% (active); in experiment [6] (setting [7]), 44%; in experiment [6] (setting [8]) it was 85% (active); in experiment [6] (at 50.0 µM), 99.2% (active).
On to `COc1cccc2c1C(=O)c1c(O)c3c(c(O)c1C2=O)CC(O)(C(C)=O)CC3OC1CC(NCC2(O)OCC(O)C2O)C(O)C(C)O1` (stereo not given), for which the growth inhibition was 50% in experiment [1] (setting [7]); 96% (active) in experiment [1] (setting [8]); 88.8% (active) in experiment [1] (at 50.0 µM); 34% in experiment [2] (setting [7]); 98% (active) in experiment [2] (setting [8]); 88.6% (active) in experiment [2] (at 50.0 µM). Also, the growth inhibition in experiment [3] (setting [7]) was 33%; in experiment [3] (setting [8]) it was 98% (active); in experiment [3] (at 50.0 µM) it was 86.8% (active); in experiment [4] (setting [7]), 44%; in experiment [4] (setting [8]), 97% (active); in experiment [4] (at 50.0 µM), 87.4% (active). Further, the growth inhibition was 34% in experiment [5] (setting [7]); 98% (active) in experiment [5] (setting [8]); 87.1% (active) in experiment [5] (at 50.0 µM); 40% in experiment [6] (setting [7]); 96% (active) in experiment [6] (setting [8]); 91% (active) in experiment [6] (at 50.0 µM).
Take `CCOC(=O)C(=Cc1cccnc1C)C(=O)OCC`: the growth inhibition is 16% in experiment [1] (setting [7]); 1% in experiment [1] (setting [8]); 70.9% (active) in experiment [1] (at 50.0 µM); -3% in experiment [2] (setting [7]); 4% in experiment [2] (setting [8]); 51.7% in experiment [2] (at 50.0 µM). Also, the growth inhibition was 42% in experiment [3] (setting [7]); 4% in experiment [3] (setting [8]); 60.7% in experiment [3] (at 50.0 µM); 16% in experiment [4] (setting [7]); 27% in experiment [4] (setting [8]); 45.9% in experiment [4] (at 50.0 µM). Besides, the growth inhibition in experiment [5] (setting [7]) is -31%; in experiment [5] (setting [8]), -14%; in experiment [5] (at 50.0 µM) it was 73.2% (active); in experiment [6] (setting [7]), -8%; in experiment [6] (setting [8]), 1%; in experiment [6] (at 50.0 µM), 57.7%.
For the compound `CCOc1ccc2c(c1)[n+]([O-])c(-c1ccccc1)c(N)[n+]2[O-]`, the growth inhibition in experiment [1] (setting [7]) was 23%; in experiment [1] (setting [8]), 98% (active); in experiment [1] (at 50.0 µM), 99.2% (active); in experiment [2] (setting [7]) it was 28%; in experiment [2] (setting [8]), 99% (active); in experiment [2] (at 50.0 µM), 99.3% (active). For the same compound, the growth inhibition in experiment [3] (setting [7]) was 27%; in experiment [3] (setting [8]), 99% (active); in experiment [3] (at 50.0 µM), 99.2% (active); in experiment [4] (setting [7]), 37%; in experiment [4] (setting [8]), 98% (active); in experiment [4] (at 50.0 µM), 98.6% (active). For the same compound, the growth inhibition is 69% in experiment [5] (setting [7]); 99% (active) in experiment [5] (setting [8]); 99.1% (active) in experiment [5] (at 50.0 µM); 66% in experiment [6] (setting [7]); 98% (active) in experiment [6] (setting [8]); 98.8% (active) in experiment [6] (at 50.0 µM).
`O=C1c2ccccc2C(=O)c2sc(Nc3ccccc3C(F)(F)F)nc21`: the growth inhibition was 99% (active) in experiment [1] (setting [7]); 96% (active) in experiment [1] (setting [8]); 90.3% (active) in experiment [1] (at 50.0 µM); 100% (active) in experiment [2] (setting [7]); 97% (active) in experiment [2] (setting [8]); 92.1% (active) in experiment [2] (at 50.0 µM). Further, the growth inhibition was 99% (active) in experiment [3] (setting [7]); 96% (active) in experiment [3] (setting [8]); 92.7% (active) in experiment [3] (at 50.0 µM); 94% (active) in experiment [4] (setting [7]); 97% (active) in experiment [4] (setting [8]); 90.5% (active) in experiment [4] (at 50.0 µM). The growth inhibition was 99% (active) in experiment [5] (setting [7]); 97% (active) in experiment [5] (setting [8]); 92.2% (active) in experiment [5] (at 50.0 µM); 99% (active) in experiment [6] (setting [7]); 96% (active) in experiment [6] (setting [8]); 88.5% (active) in experiment [6] (at 50.0 µM).
